Assay results from PubChem BioAssay (Tox21).
“And” between values parts separate entries of the source, which are not always exact repeats. Equal entries are not always repeated. Results filed as inconclusive are left out. Entries that show only a call come without a potency. The source holds several records for some structures; these can differ, active in one and inactive in another. The source made the active and inactive calls. Unless noted, the call rests on the fitted dose curve; in most records, active means well fitted curve in the direction sought with a large enough effect in the repeat runs; inconclusive means weak or mixed curves; inactive means no such curve, though single readings can be large; an effect the other way counts as inactive or inconclusive.

Columns and labels:
[1] = qHTS assay to identify small molecule antagonists of the glucocorticoid receptor (GR) signaling pathway - cell viability counter screen (AID 720693); further: nearly all actives have a fitted effect of over 55% in size; further: potency means the concentration at half of the fitted maximal effect
[2] = qHTS assay for identifying genotoxic compounds that show differential cytotoxicity against isogenic chicken DT40 cell lines with known DNA damage response pathways - wild type cell line (AID 743012); further: nearly all actives have a fitted effect of over 60% in size; further: potency means the concentration at half of the fitted maximal effect
Outline: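 Wild-type DT40 cells (300/well) exposed to compounds for 40 hours at 37 C/5% CO2. Viability read by CellTiter-Glo luminescence after 30 min at room temperature.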

[3] = qHTS assay for identifying genotoxic compounds that show differential cytotoxicity against isogenic chicken DT40 cell lines with known DNA damage response pathways - Rev3 mutant cell line (AID 743014); further: nearly all actives have a fitted effect of over 55% in size; further: potency means the concentration at half of the fitted maximal effect
[4] = qHTS assay for identifying genotoxic compounds that show differential cytotoxicity against isogenic chicken DT40 cell lines with known DNA damage response pathways - Rad54/Ku70 mutant cell line (AID 743015); further: nearly all actives have a fitted effect of over 60% in size; further: potency means the concentration at half of the fitted maximal effect
[5] = qHTS assay to identify small molecule antagonists of the androgen receptor (AR) signaling pathway - cell viability counter screen (AID 743033; further: nearly all actives have a fitted effect of over 45% in size; further: potency means the concentration at half of the fitted maximal effect)
[6] = qHTS assay to identify small molecule antagonists of the androgen receptor (AR) signaling pathway using the MDA cell line - cell viability counter screen (AID 743041; further: nearly all actives have a fitted effect of over 45% in size)
Outline: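 Viability counter screen run alongside the AR antagonist reporter: cells seeded 5 h before compound, R1881 added, 16 h incubation at 37C without CO2, fluorescent CellTiter-Fluor signal quantified.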

[7] = biological target: Androgen receptor (Homo sapiens) (UniProt P10275); assay: qHTS assay to identify small molecule agonists of the androgen receptor (AR) signaling pathway (AID 743036; active means well fitted activation curve with a large enough effect in the signal ratio in the repeat runs, with a control signal flat, not every such curve was filed as active; the % refers to the signal ratio)
Sequence of Androgen receptor (Homo sapiens) (P10275 whole entry, looked up): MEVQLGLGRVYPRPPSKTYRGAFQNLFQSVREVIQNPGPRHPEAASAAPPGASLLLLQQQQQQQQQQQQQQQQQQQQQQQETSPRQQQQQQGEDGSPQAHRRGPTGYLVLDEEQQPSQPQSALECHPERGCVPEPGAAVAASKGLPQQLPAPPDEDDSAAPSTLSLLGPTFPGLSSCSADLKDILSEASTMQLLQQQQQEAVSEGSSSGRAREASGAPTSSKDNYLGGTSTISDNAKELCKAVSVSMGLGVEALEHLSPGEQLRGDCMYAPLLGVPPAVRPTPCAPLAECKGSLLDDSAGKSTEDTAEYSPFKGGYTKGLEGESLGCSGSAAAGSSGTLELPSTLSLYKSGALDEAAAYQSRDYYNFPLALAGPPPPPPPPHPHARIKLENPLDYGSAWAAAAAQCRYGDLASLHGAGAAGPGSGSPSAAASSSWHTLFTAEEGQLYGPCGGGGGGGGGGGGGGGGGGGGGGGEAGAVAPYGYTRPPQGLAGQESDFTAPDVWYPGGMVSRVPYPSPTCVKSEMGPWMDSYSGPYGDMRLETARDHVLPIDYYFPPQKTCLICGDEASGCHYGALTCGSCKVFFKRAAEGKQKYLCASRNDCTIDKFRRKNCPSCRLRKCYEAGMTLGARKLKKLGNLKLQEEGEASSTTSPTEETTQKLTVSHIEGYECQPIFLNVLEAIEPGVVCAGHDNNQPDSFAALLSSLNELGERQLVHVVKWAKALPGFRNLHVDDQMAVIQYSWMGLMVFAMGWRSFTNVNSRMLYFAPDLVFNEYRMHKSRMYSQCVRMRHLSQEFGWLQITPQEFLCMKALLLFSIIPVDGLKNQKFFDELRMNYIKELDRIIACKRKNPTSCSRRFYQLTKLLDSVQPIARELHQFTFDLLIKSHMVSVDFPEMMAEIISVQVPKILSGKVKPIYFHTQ
Outline: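 Quantitative HTS of the Tox21 10K library in HEK293 cells bearing a stably integrated UAS-controlled beta-lactamase reporter. Compound exposure lasted 16 h at 37C. Reporter activity was detected by FRET substrate fluorescence after 2 h at room temperature.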

[8] = biological target: Androgen receptor (Homo sapiens) (UniProt P10275); assay: qHTS assay to identify small molecule agonists of the androgen receptor (AR) signaling pathway using the MDA cell line (AID 743040; further: nearly all actives have a fitted effect of over 20% in size); details: MDA-kb2 AR-luc cells, MMTV luciferase, 16 h; activity change: at 70.3 µM (top of the series), stronger effect = higher value
Outline: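 Luminescence from ONE-Glo, read after 30 min at room temperature, reflects MMTV-driven luciferase in MDA-kb2 cells (AR- and GR-responsive). Treatment lasted 16 h at 37C, 0% CO2.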

[9] = biological target: Androgen receptor (Homo sapiens) (UniProt P10275); assay: qHTS assay to identify small molecule antagonists of the androgen receptor (AR) signaling pathway using the MDA cell line (AID 743042; further: nearly all actives have a fitted effect of over 55% in size; further: potency means the concentration at half of the fitted maximal effect)
Outline: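 MDA-kb2 cells (human breast carcinoma, stably carrying an MMTV-luciferase reporter responsive to AR and GR) were plated at 3,000 cells/well and preincubated 5 hr at 37C, then given compound plus R1881 agonist for 16 h. ONE-Glo luminescence was read.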

[10] = biological target: Androgen receptor (Homo sapiens) (UniProt P10275); assay: qHTS assay to identify small molecule antagonists of the androgen receptor (AR) signaling pathway (AID 743035; active means well fitted inhibition curve with a large enough effect in the signal ratio in the repeat runs, not every such curve was filed as active; the % refers to the signal ratio)
Outline: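 HEK293 cells stably carrying UAS-beta-lactamase reporter, 2,000/well, given compounds plus R1881 agonist and incubated 16 h at 37C. LiveBLAzer B/G FRET substrate then added for 2 h at room temperature before fluorescence reading.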

Compound	Potency [1]	Potency [2]	Potency [3]	Potency [4]	Potency [5]	Potency [6]	Potency [7]	Potency [8]	Potency [9]	Potency [10]
O=P(O)(O)CCCl	inactive	inactive	inactive	inactive	inactive	inactive				
COc1ccc(C(CN(C)C)C2(O)CCCCC2)cc1 (stereo unspecified)	inactive	inactive	inactive	inactive	inactive	inactive				
Nc1c(Cl)cc([N+](=O)[O-])cc1Cl	inactive		inactive and 61.1 µM (active)	inactive and 61.1 µM (active)		inactive	inactive	inactive	inactive and 61.1 µM (active)	
c1ccc(P(c2ccccc2)c2ccccc2)cc1	inactive	55.5 µM (active) and 61.1 µM (active)	12.4 µM (active) and 61.1 µM (active)	19.7 µM (active) and 54.5 µM (active)	inactive	inactive				
CC(C)(OOC(C)(C)c1ccccc1)c1ccccc1	inactive	inactive and 54.5 µM (active)		30.6 µM (active)	inactive	inactive	inactive	inactive	inactive	inactive
O=C(Nc1ccc(Br)cc1)c1cc(Br)cc(Br)c1O	3.45 µM (active) and 2.19 µM (active)	21.7 µM (active)	inactive and 19.3 µM (active)	inactive and 19.3 µM (active)	inactive and 24.5 µM (active) and 9.77 µM (active)	inactive				
CC(C)(c1cc(Cl)c(O)c(Cl)c1)c1cc(Cl)c(O)c(Cl)c1	inactive	inactive	inactive	inactive		inactive				
Cc1c(COC(=O)[C@@H]2[C@H](/C=C(\Cl)C(F)(F)F)C2(C)C)cccc1-c1ccccc1	inactive	inactive	inactive	inactive	inactive	inactive				
C[C@]12CCC(=O)C[C@@H]1CC[C@@H]1[C@@H]2CC[C@]2(C)[C@@H](O)CC[C@@H]12		26.6 µM (active) and inactive		inactive	inactive	inactive				
CN(C)C(=O)Nc1ccc(Cl)cc1	inactive	inactive			inactive	inactive				
CC(C)(C)c1ccccc1O	inactive		61.1 µM (active)	inactive	inactive	inactive				
S=C1NCCN1	inactive	inactive	inactive	inactive	inactive	inactive				
CCN(CC)N=O	inactive	inactive	inactive	inactive	inactive	inactive				
